Measurements taken from PubChem BioAssay (NCI).
Values joined by “and” are separate entries in the source; they are usually repeats but may differ in a detail not shown here. Identical values can stand only once. The panel holds about 83,000 compounds, 20% with a hit somewhere; the sample as a whole holds those more often.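 Cell lines were cultured in 96-well plates, exposed to a single compound concentration, and assessed for percent growth 48 hours later.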 Active and inactive are the calls of the source. How the source made its calls: active means growth percent below 10; inactive means the rest.

What was measured:
Experiment in all cases: NCI-60 one-dose screen, 48 h (100 = growth as untreated, 0 = no growth, -100 = all killed)
DU-145 prostate = tested on: DU-145 prostate
K-562 leukemia = tested on: K-562 leukemia
MALME-3M melanoma = tested on: MALME-3M melanoma
MDA-MB-231 breast = tested on: MDA-MB-231 breast
RXF 393 renal = tested on: RXF 393 renal
SF-268 CNS = tested on: SF-268 CNS
SF-295 CNS = tested on: SF-295 CNS
SF-539 CNS = tested on: SF-539 CNS
UACC-257 melanoma = tested on: UACC-257 melanoma

Measured: growth

O=C(/C=C/c1cccnc1)c1ccccc1
inactive: DU-145 prostate; 10 µM unless noted 105% | K-562 leukemia; 10 µM 28.9% | MALME-3M melanoma; 10 µM 94.2% | MDA-MB-231 breast; 10 µM 116% | RXF 393 renal; 10 µM unless noted 112% | SF-268 CNS; 10 µM 100% | SF-295 CNS; 10 µM 112% | SF-539 CNS; 10 µM 96.2% | UACC-257 melanoma; 10 µM 93.5%

CCN1/C(=C/C=C/C=C/c2sc3ccccc3[n+]2CC)Sc2ccccc21
active: DU-145 prostate; 10 µM unless noted -17.2% | K-562 leukemia; 10 µM -46.4% | MALME-3M melanoma; 10 µM -32.8% | MDA-MB-231 breast; 10 µM 8.54% | RXF 393 renal; 10 µM unless noted -64.4% | SF-268 CNS; 10 µM -75.4% | SF-295 CNS; 10 µM -23.8% | SF-539 CNS; 10 µM -57% | UACC-257 melanoma; 10 µM -57.7%

O=C(Nc1ccc(C(=O)O)c(O)c1)c1ccccc1
inactive: DU-145 prostate; 10 µM unless noted 108% and 126% | K-562 leukemia; 10 µM 101% and 102% | MALME-3M melanoma; 10 µM 88.5% and 92.3% | MDA-MB-231 breast; 10 µM 98.5% and 104% | RXF 393 renal; 10 µM unless noted 112% and 107% | SF-268 CNS; 10 µM 108% and 121% | SF-295 CNS; 10 µM 106% and 95.1% | SF-539 CNS; 10 µM 98% and 104% | UACC-257 melanoma; 10 µM 98.5% and 94.3%

COC1OCC(O)C(O)C1O (stereo not given)
inactive: DU-145 prostate; 10 µM unless noted 105% | K-562 leukemia; 10 µM 104% | MALME-3M melanoma; 10 µM 103% | MDA-MB-231 breast; 10 µM 110% | RXF 393 renal; 10 µM unless noted 106% | SF-268 CNS; 10 µM 98.4% | SF-295 CNS; 10 µM 105% | SF-539 CNS; 10 µM 107%

CC(=O)OCC(OC(C)=O)C(OC(C)=O)C(OC(C)=O)C(OC(C)=O)C(/C=N/Nc1ccccc1)=N/Nc1ccccc1 (stereo not given)
inactive: DU-145 prostate; 10 µM unless noted 78.4% | K-562 leukemia; 10 µM 22.4% | MALME-3M melanoma; 10 µM 84.5% | MDA-MB-231 breast; 10 µM 58.8% | RXF 393 renal; 10 µM unless noted 77% | SF-268 CNS; 10 µM 71.5% | SF-295 CNS; 10 µM 46.6% | SF-539 CNS; 10 µM 89.9% | UACC-257 melanoma; 10 µM 82.3%

O=c1ccn(C2CC(O)C(COC(c3ccccc3)(c3ccccc3)c3ccccc3)O2)c(=O)[nH]1 (stereo not given)
inactive: DU-145 prostate; 10 µM 107% | DU-145 prostate; 100 µM 55.7% | K-562 leukemia; 10 µM 79.1% | K-562 leukemia; 100 µM 26.5% | MALME-3M melanoma; 10 µM 94.4% | MALME-3M melanoma; 100 µM 70.7% | MDA-MB-231 breast; 10 µM 73.5% | MDA-MB-231 breast; 100 µM 66.1% | RXF 393 renal; 10 µM 86.5% | RXF 393 renal; 100 µM 36.6% | SF-268 CNS; 10 µM 83% | SF-268 CNS; 100 µM 42.9% | SF-295 CNS; 100 µM 38.2% | SF-539 CNS; 10 µM 97.2% | SF-539 CNS; 100 µM 60.3% | UACC-257 melanoma; 100 µM 55.2%

CC[N+](CC)=c1ccc2nc3c(cc(N)c4ccccc43)oc-2c1
active: DU-145 prostate; 10 µM unless noted -60% | K-562 leukemia; 10 µM 1.13% | MALME-3M melanoma; 10 µM -60.9% | MDA-MB-231 breast; 10 µM -71.5% | RXF 393 renal; 10 µM unless noted -23.7% | SF-268 CNS; 10 µM -54% | SF-295 CNS; 10 µM -83% | SF-539 CNS; 10 µM -79.7% | UACC-257 melanoma; 10 µM -70.2%

CSC1SCC2C(=O)N(C)C(C(C)C)C(=O)OCC(NC(=O)c3cnc4ccccc4n3)C(=O)NC(C)C(=O)N(C)C1C(=O)N(C)C(C(C)C)C(=O)OCC(NC(=O)c1cnc3ccccc3n1)C(=O)NC(C)C(=O)N2C (stereo not given)
active: DU-145 prostate; 10 µM unless noted -19.5% | K-562 leukemia; 10 µM -61.8% | MALME-3M melanoma; 10 µM -23.1% | MDA-MB-231 breast; 10 µM -8.05% | RXF 393 renal; 10 µM unless noted -0.0463% | SF-268 CNS; 10 µM -2.43% | SF-295 CNS; 10 µM -22.3% | SF-539 CNS; 10 µM -52.9% | UACC-257 melanoma; 10 µM -13.6%

CN(C)C(=S)SC(=S)N(C)C
inactive: DU-145 prostate; 10 µM unless noted 108% and 104% | K-562 leukemia; 10 µM 58% and 75.7% | MALME-3M melanoma; 10 µM 84.7% and 85% | MDA-MB-231 breast; 10 µM 105% and 122% | RXF 393 renal; 10 µM unless noted 108% and 109% | SF-268 CNS; 10 µM 107% and 95.8% | SF-295 CNS; 10 µM 100% and 101% | SF-539 CNS; 10 µM 93.5% and 101% | UACC-257 melanoma; 10 µM 96.5% and 77.5%

NNc1ccc2ccccc2c1
inactive: DU-145 prostate; 10 µM unless noted 98.5% and 111% | K-562 leukemia; 10 µM 86% and 115% | MALME-3M melanoma; 10 µM 90.1% and 96.8% | MDA-MB-231 breast; 10 µM 68.7% and 90.1% | RXF 393 renal; 10 µM unless noted 122% and 98.9% | SF-268 CNS; 10 µM 75.8% and 96.8% | SF-295 CNS; 10 µM 95.8% and 102% | SF-539 CNS; 10 µM 86% and 100% | UACC-257 melanoma; 10 µM 107% and 105%

N=S(c1ccccc1[N+](=O)[O-])c1ccccc1[N+](=O)[O-]
inactive: DU-145 prostate; 10 µM unless noted 80.4% | MALME-3M melanoma; 10 µM 74.5% | MDA-MB-231 breast; 10 µM 91.4% | RXF 393 renal; 10 µM unless noted 79% | SF-268 CNS; 10 µM 90.2% | SF-295 CNS; 10 µM 99.5% | SF-539 CNS; 10 µM 39.2% | UACC-257 melanoma; 10 µM 89.7%
active: K-562 leukemia; 10 µM 1.79%
